# From PubChem BioAssay AID1851 (National Center for Advancing Translational Sciences (NCATS), 2009)
# Where “and” joins values, the source holds several entries; their conditions need not be identical. Equal values may be shown once. Out of some 16,000 compounds screened, about 2,600 (16%) were called active. Roughly 20% stayed inconclusive and do not appear here. The call rests on the fitted dose curve; in most records, active means well fitted curve in the direction sought with a large enough effect; inconclusive means small, poorly fitted or top-dose-only effect, or effect the other way; inactive means no such curve, though single readings can be large or run the other way. A selection follows. The source holds several records for some structures; these can differ, active in one and inactive in another. Square brackets hold non-standard residues; d marks the D form. Peptide text beside a SMILES is read from it. * marks the point of attachment. ξ: configuration not given here. Cbz = O=C(OCc1ccccc1)*; OBn = c1ccc(CO*)cc1; ξP = O=C(O)C1CCCN1
# Target: Cytochrome P450 2D6 (Homo sapiens) (UniProt P10635)
# Sequence (P10635 whole entry, looked up): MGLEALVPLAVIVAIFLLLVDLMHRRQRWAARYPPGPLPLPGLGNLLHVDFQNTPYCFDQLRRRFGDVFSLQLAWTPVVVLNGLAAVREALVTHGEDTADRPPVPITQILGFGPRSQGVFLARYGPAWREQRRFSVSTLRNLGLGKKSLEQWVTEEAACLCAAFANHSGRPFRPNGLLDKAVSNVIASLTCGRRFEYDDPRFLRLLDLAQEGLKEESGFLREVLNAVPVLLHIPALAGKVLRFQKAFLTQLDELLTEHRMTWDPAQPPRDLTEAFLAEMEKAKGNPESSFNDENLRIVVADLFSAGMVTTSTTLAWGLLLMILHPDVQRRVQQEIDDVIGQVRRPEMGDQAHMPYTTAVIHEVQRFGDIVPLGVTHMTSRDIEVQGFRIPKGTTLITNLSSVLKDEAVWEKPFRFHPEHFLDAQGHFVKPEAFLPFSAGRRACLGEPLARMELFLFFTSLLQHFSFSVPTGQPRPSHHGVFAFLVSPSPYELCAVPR
# Assay: Cytochrome panel assay with activity outcomes
# Details: recombinant CYP, pro-luciferin dealkylation, luminescence, p450-cyp2d6; series mostly up to 57.1 µM; activity, negative = inhibition: at the top concentration
# On the % scale 0 is the no-effect control and ±100 the full control effect.
Structure (SMILES),"activity, negative = inhibition",AC50
O=C(CSc1nnc(CNc2ccc(F)cc2)o1)OC1CCCCC1,-30.4% (inactive),–
COc1ccc(/C=C(\C#N)C(N)=O)c(OC)c1,-4.62% [at 11.4 µM] (inactive),–
Cn1c(-c2ccc(F)cc2)cnc1NCc1ccc(F)cc1,–,0.0355 µM (active)
OC(CNCc1ccc(F)cc1)(c1ccc(F)cc1)c1ccc(F)cc1,–,0.794 µM (active)
NCCS(=O)O,7.44% (inactive),–
C/C(CC(=O)NC1CCCC1)=N\NC(=O)Cc1cccs1,10.6% (inactive),–
CCOc1ccc(NC2=NCC(=O)N2Cc2cccs2)cc1,–,7.08 µM (active)
CCOC(=O)N1CCN(C(=O)C(C)SCc2ccccc2)CC1 (centres undefined),-25.5% (inactive),–
CCOC(=O)N1CCN(C(=O)c2cccn3c(=O)c4cc(Cl)ccc4nc23)CC1,-19.7% (inactive),–
CC(C)Nc1nc(NC(C)(C)C)nc(Oc2ccc(=O)n(-c3ccccc3)n2)n1,-18.2% (inactive),–
CCN1CCN(Cc2ccc(NC(=O)Nc3cccs3)cc2)CC1,-18.6% (inactive),–
[O-][n+]1c(CN2CCCCC2)nc2cccc3c2c1-c1ccccc1-3,-13.1% [at 11.4 µM] (inactive),–
Cn1cc(-c2nc3cnc(N4CCOCC4)nc3n(C3CC3)c2=O)c2ccccc21,0.0209% (inactive),–
CC(=O)ON(C(C)=O)S(=O)(=O)c1ccc(Cl)cc1,12.6% (inactive),–
Cc1ccccc1C(=O)Nc1ccc(N2CCOCC2)nc1,-3.03% (inactive),–
N#CCCn1c(=O)c(-c2ccccc2)nc2cnc(Oc3cccc(Cl)c3)nc21,2.25% (inactive),–
COc1ccccc1-c1nccc(NC2CCNCC2)n1,-3.43% (inactive),–
COC(=O)N1CCC2(CC1)CN(c1ccccc1)C2,-4.45% (inactive),–
Cc1noc(NC(=O)Nc2ccccc2F)c1C#N,0.368% [at 11.4 µM] (inactive),–
Cc1cc(/C=C2\SC(=S)NC2=O)c(C)n1C,-6.16% (inactive),–
N#Cc1cccc(-c2nc(Nc3ccncc3)c3ccccc3n2)c1,-7.94% (inactive),–
Cn1c(=O)[nH]c(=O)c2c1nc(CN1CCOCC1)n2CCCO,8.01% (inactive),–
CC(C)(C)C(=O)NC(=C(Cl)Cl)P(=O)(O)O,-4% (inactive),–
CS(=O)c1ccccc1-c1nc(-c2cc(C(F)(F)F)cc(C(F)(F)F)c2)no1 (centres undefined),-17% (inactive),–
CN1CCN(c2ccnc(-c3cccc(NS(C)(=O)=O)c3)n2)CC1,-0.74% (inactive),–

Structure (SMILES),"activity, negative = inhibition",AC50
O=C(O)[C@@H](O)c1ccc(F)cc1,4.43% [at 11.4 µM] (inactive),–
Cc1ccc2nc(NC(=O)CSCC(=O)OCC(=O)c3ccc(Br)cc3)sc2c1,-12.5% (inactive),–
Cc1c(NC(=O)CSc2nnc3c4ccccc4n(CCc4ccccc4)c3n2)c(=O)n(-c2ccccc2)n1C,-25.1% (inactive),–
CC(=O)NCCNc1ncnc2ccc(-c3ccc(C(=O)N(C)C)cc3)cc12,-14.3% (inactive),–
COCCn1c(=O)c(C)nc2cncnc21,-17.4% (inactive),–
CCOc1ccccc1NC(=O)C1=C(C)NC(=O)NC1c1cccc(OC)c1OC (centres undefined),-5.38% (inactive),–
Nc1c(S(N)(=O)=O)cc(S(N)(=O)=O)cc1S(N)(=O)=O,18.8% [at 11.4 µM] (inactive),–
O=[N+]([O-])c1cccc(/C(=N/N=C/c2ccccc2Br)C23CN4CN(CN(C4)C2)C3)c1,-6.29% (inactive),–
CCN1CCC[C@H]1CNC(=O)c1c(OC)ccc(Br)c1OC,–,inactive and 200 nM (active)
Cc1ccc2c(C)nc(Nc3nc(CSc4nc5ccccc5[nH]4)cc(=O)[nH]3)nc2c1,–,3.55 µM (active)
O=C(CNC(=O)OCc1ccccc1)NCC(=O)N1CCCC1C(=O)OCc1ccccc1 (stereo not drawn) (Cbz-Gly-Gly-[ξP]-OBn),-22.2% (inactive),–
COc1ccc(S(=O)(=O)N(C)CC(=O)NCc2ccco2)cc1,-21.7% (inactive),–
N#Cc1nc(-c2ccc(OCc3ccccc3)cc2)oc1NCCN1CCOCC1,-19.7% (inactive),–
Cc1cc(NC(=O)Nc2ccc(F)cc2)no1,-4.04% (inactive),–
CCCCn1c(SCC(=O)N2CCCC2)nc2c1c(=O)n(C)c(=O)n2C,0.341% (inactive),–
O=C1C[C@H]2C(=O)[C@@H]1[C@@H](C(=O)O)[C@H]2C(=O)O,11.5% [at 11.4 µM] (inactive),–
CCNc1ncc2nc(-c3cc(F)cc(F)c3)c(=O)n(Cc3cccs3)c2n1,1.18% (inactive),–
N#C/C(=N\O)c1nc(-c2ccccc2)cs1,1.46% (inactive),–
O=C1c2ccccc2C(=O)N1CC1c2ccccc2CCN1S(=O)(=O)c1ccccc1 (centres undefined),-14.8% (inactive),–
CCN1C(=O)[C@H]2[C@H]3[C@H](O)[C@H](O)C/C(=N/O[C@@H](C)c4cn([C@H](CO)Cc5ccccc5)nn4)[C@@H]3CC[C@@H]2C1=O,6.53% [at 11.4 µM] (inactive) and -9.99% [at 11.4 µM] (inactive),–
COc1cc(NC(=O)c2cc3nc(-c4ccccc4)cc(-c4ccccc4)n3n2)cc(OC)c1OC,14.1% (inactive),–
O=C(N/N=C\c1ccc(-c2ccccc2[N+](=O)[O-])o1)C1COc2cc3ccccc3cc2O1 (centres undefined),4.5% (inactive),–
COc1ncc2nc(-c3cn(C)c4ccccc34)c(=O)n(C)c2n1,3.38% (inactive),–
Cc1ccc(-n2c(O)cnc2Nc2nc(C)cc(C)n2)cc1,–,12.6 µM (active)
Cc1noc(C)c1-c1nccc(N(C)Cc2ccco2)n1,-10.1% (inactive),–

Structure (SMILES),"activity, negative = inhibition",AC50
O=C(c1cc(C(F)(F)F)cc(C(F)(F)F)c1)N1CCC[C@@]2(CCN(Cc3ccncc3)C2)C1,–,5.01 µM (active)
COc1ccccc1CN(Cc1cc2cc(C)cc(C)c2[nH]c1=O)Cc1nnnn1CC1CCCO1 (centres undefined),-28.2% (inactive),–
COc1cccc([C@@H]2Oc3ccc(OC)cc3/C(=N/O[C@@H](C)c3cn([C@H]4COC[C@H]4O)nn3)[C@@H]2O)c1,-18.2% [at 11.4 µM] (inactive),–
CSc1ccc(NC(=O)Nc2cc(C)ccn2)cc1,-10.4% [at 11.4 µM] (inactive),–
CNc1cc(CS(=O)c2ccccc2)nc(-c2ccccc2)n1 (centres undefined),-6.79% (inactive),–
O=C(CN1CCCCC1)Nc1nnc(-c2ccc([N+](=O)[O-])cc2)s1,-8.29% (inactive),–
Oc1cc(O)cc(/C=C\c2ccc(O)c(O)c2)c1,-5.72% (inactive),–
O=C1CCCC=C1[C@@H](O)CCOC(c1ccccc1)(c1ccccc1)c1ccccc1,-20.1% [at 11.4 µM] (inactive),–
Cc1c(C)c(C)c(CC2(C)CSC2)c(CC2(C)CSC2)c1C,7.89% [at 11.4 µM] (inactive),–
CCOC(=O)c1c(C(C)(C)C)oc2ccc(O)cc12,–,14.1 µM (active)
CC(=O)OC[C@@H]1O[C@H](CCO/N=C\[C@@H](C)[C@H](OCc2ccccc2)C(C)C)C=C[C@@H]1OC(C)=O,-18.8% [at 11.4 µM] (inactive),–
Clc1ccc(Cn2c(-c3cccnc3Cl)nc3ccccc32)c(Cl)c1,–,7.94 µM (active)
COc1ccc(-c2nnc(SCc3cccc(C)c3)n2N)cc1,–,14.1 µM (active)
COc1ccc(NC(=O)N2CC3(CCN(C(=O)c4ccc(OC)cc4)CC3)C2)cc1,8.59% (inactive),–
CCOC(=O)CCN1C(=O)[C@H]2[C@H]3[C@H](O)[C@H](O)C/C(=N/OC[C@@H](O)COCc4ccco4)[C@H]3CC[C@@H]2C1=O,8.09% [at 11.4 µM] (inactive),–
Cn1c(=O)c2c(nc(C(=N)SCC(=O)O)n2C)n(C)c1=O,1.35% [at 11.4 µM] (inactive),–
COc1ccc(-n2c(C)n[nH]c2=O)cc1,15.3% (inactive),–
O=c1n(-c2ccccc2)c(=O)n2n1CC[C@H]1/C(=N\OCc3ccccc3)[C@H]3O[C@@H]3[C@@H](O)[C@@H]12,10.4% [at 11.4 µM] (inactive),–
CN1CCN(c2ncc3nc(-c4cccc(C#N)c4)c(=O)n(CCC#N)c3n2)CC1,2.23% (inactive),–
O=C(c1cnccn1)N1CCC[C@@]2(CCN(c3ccccn3)C2)C1,-16.8% (inactive),–
CC1CCN(c2ccccc2NC(=S)NC(=O)c2cccs2)CC1,–,0.2 µM (active)
O=C(Nc1ccc2ncccc2c1)Nc1ccc2ncccc2c1,-10.5% [at 11.4 µM] (inactive),–
C=CCn1c(NCc2ccccc2)nc2ccccc21,–,0.398 µM (active)
Cc1ccc(S(=O)(=O)/C(C#N)=C/c2c(N3CC(C)OC(C)C3)nc3ccccn3c2=O)cc1 (centres undefined),-20% (inactive),–
CCOC(=O)N1CCC(NC(=O)CCC(=O)N2CC(C)Oc3ccc(C)cc32)CC1 (centres undefined),-4.46% (inactive),–

Structure (SMILES),"activity, negative = inhibition",AC50
CC(C)[C@@H]1NC(=O)[C@H](CCCCN)NC(=O)[C@H](Cc2c[nH]c3ccccc23)NC(=O)[C@H](Cc2ccc(O)cc2)NC(=O)[C@H](C)N(C)C(=O)[C@H](Cc2ccccc2)NC1=O,2.29% (inactive),–
O=Nc1c(-c2c(O)[nH]c3ccccc23)[nH]c2ccccc12,12.1% (inactive),–
O=C1Nc2ccccc2C1=Nc1ccc(S(=O)(=O)Nc2nccs2)cc1,16.3% [at 11.4 µM] (inactive),–
COCCNC(=O)CCn1nc(-c2ccc(Cl)cc2)ccc1=O,-2.97% (inactive),–
CSC1=N/C(=C\c2ccc(C)cc2)C(=O)S1,–,inactive
COc1ccccc1CN1CC2(CCN(C(=O)c3ccncc3)CC2)C1,–,0.794 µM (active)
COC(=O)c1ccc(Cl)c(NC(=O)c2ccc(-c3ccccc3)cc2)c1,-7.02% (inactive),–
COc1cccc(-c2nccc(NCc3cnc(C)cn3)n2)c1,-11.9% (inactive),–
CCC(=O)Nc1ccc2c(c1)C(=O)c1ccccc1C2=O,–,7.08 µM (active)
N#CCCn1c(=O)c(-c2cccc(C#N)c2)nc2cnc(N3CCOCC3)nc21,-0.118% (inactive),–
COc1ccc(N(C(=O)Cn2nnc3ccccc32)C2(C(=O)NC3CCCC3)CCCCC2)cc1,–,11.2 µM (active)
CN(C)c1ccc(-c2cc(NCc3cccnc3)ncn2)cc1,-15.4% (inactive),–
CC(=O)NNC(=O)N1Cc2ccccc2Oc2ccc(Cl)cc21,–,6.31 µM (active)
CCn1c(SCC(=O)Nc2ccc3c(c2)OCCO3)nc2c(c1=O)SC(C)C2 (centres undefined),-11.9% (inactive),–
C/C(CCN1CCCc2nc(C)c(C)cc21)=N\O[C@@H](C)CN1CCCCc2nc(C)c(C)cc21,-11.7% [at 11.4 µM] (inactive),–
CC(C)(C)c1cc2cccnc2n1Cc1cccc(F)c1,–,1.26 µM (active)
COc1ccc2c(c1)nc(SCC(=O)c1ccc(Br)s1)n2C,–,5.01 µM (active)
Cc1cccc2sc(NC(=O)C3c4ccccc4Oc4ccccc43)nc12,-27% (inactive),–
O=C(Nc1cccc(C(F)(F)F)c1)N(Cc1ccc(Cl)cc1)CC(O)C(F)(F)F (centres undefined),–,15.8 µM (active)
COC(=O)CSc1nnc(CNc2ccc(Cl)cc2)n1-c1ccccc1,-11.7% (inactive),–
COCCCN1C(=O)C(=O)/C(=C(/O)c2ccc(OC(C)C)c(C)c2)C1c1ccncc1 (centres undefined),5.89% (inactive),–
Cc1ccc(C2/C(=C(/O)c3ccccc3)C(=O)C(=O)N2CCN2CCOCC2)o1 (centres undefined),-22.7% (inactive),–
CC(C)=CCC/C(C)=C/CO/N=C1/C[C@@H](O)[C@@H](O)[C@@H]2[C@H]3C(=O)N(c4ccc(F)cc4F)C(=O)[C@@H]3CC[C@@H]12,8.95% [at 11.4 µM] (inactive),–
O=[N+]([O-])c1cccc2cn[nH]c12,10.6% (inactive),–
